LASV entry inh – inhibitors of Lassa virus binding or cell entry; Potency, µM (top dose mostly 37.9 µM), for the others: at the top dose activity change, negative = inhibition, hits mostly inhibitors; AID 540256; Lassa virus pseudotype entry inhibition, cell reporter; 1.2% of 300,000 active; calls by dose curve; tested in HEK293 cells; note: potency is the fitted concentration of half-maximal effect; % is set by controls: 0 for no effect and ±100 for the full control effect; nearly all actives have a fitted effect of over 50% in size
AMA1 RON2 block – disrupts binding of P. falciparum AMA1 to RON2 | AlphaScreen AMA1-biotinylated RON2 peptide binding | 0.2% of 360,000 active | Potency, µM (series often up to 58.2 µM), inactives show at the top dose activity change, negative = inhibition, actives largely listed as inhibitors; active = well fitted inhibition curve with a large enough effect; inconclusive = small, poorly fitted or top-dose-only effect; inactive = no such curve, though single readings can be large or run the other way;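 note: potency is the fitted concentration of half-maximal effect; 0% = vehicle wells and -100% = peptide control; nearly all actives have a fitted effect of over 45% in size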
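AMA1 (3D7) with his tag at 25 nM final met compounds first, then biotinylated RON2 peptide at 25 nM; detection used donor plus acceptor beads, 10 µg/mL apiece, read by AlphaScreen after 30 min at room temperature.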
CHX counter – counter-screen for Shiga toxin inhibitors: cycloheximide protein synthesis inhibition; cell reporter, cycloheximide protein synthesis inhibition counterscreen; max response, %; 12% of 300,000 active; AID 2314; in the data active = max response mostly above about 13%, no sharp cut-off; inactive = mostly below about 14%; note: read at 38.3 µM for the half of the compounds with a filed dose; 0% is about no effect
Marburg entry inh – inhibitors of Marburg virus binding or cell entry; 1.8% of 300,000 active; Potency, µM (series often up to 37.8 µM), without a hit: top-dose activity change, negative = inhibition, actives largely listed as inhibitors; Marburg virus pseudotyped entry inhibition, cell reporter; calls by dose curve; tested in HEK293 cells; note: potency is the fitted concentration of half-maximal effect; % is set by controls: 0 for no effect and ±100 for the full control effect
Shiga toxin inh – blocks Shiga toxin action in Vero cells; inhibition, % at 38.7 µM; Vero cells, Shiga toxin protein synthesis inhibition reporter; 9.2% of 290,000 active; AID 2315; in the data active = inhibition mostly above about 28%, no sharp cut-off; inactive = mostly below about 43%; note: 0% is about no effect
The depositor's hits bear a star; [ ] = remark or other dose. The sample as a whole holds a higher share of hits than the screen did.

How did Cc1csc2ncc(C(=O)NCCc3ccccc3)c(=O)n12 do in these assays?
AMA1 RON2 block: 7.8%; CHX counter: 45.3*; Shiga toxin inh: 47.7*

What do the screens show for `CCCN(CCC)S(=O)(=O)c1cccc(C(=O)Nc2ccc3c(c2)OCO3)c1`?
AMA1 RON2 block: -7.4%; CHX counter: 8.6; Shiga toxin inh: -20.2

How did Cc1[nH]n(-c2ccccc2)c(=O)c1/C=N/N(c1ccccc1)c1ccccc1 do in these assays?
LASV entry inh: 15.3%; AMA1 RON2 block: 2.5%; CHX counter: -4.9; Marburg entry inh: inconclusive; Shiga toxin inh: 19.2

How did CC(=O)Nc1ccc(NC(=O)CSCc2ccccc2Cl)cc1 do in these assays?
LASV entry inh: -0.6%; AMA1 RON2 block: -16.1%; Marburg entry inh: 15.4%[46.1 µM]

What do the screens show for `O=C(Nc1ccccn1)c1ccc2c(c1)OCO2`?
LASV entry inh: -26.7%[46.1 µM]; AMA1 RON2 block: -7.8%; CHX counter: 36.1*; Marburg entry inh: inconclusive; Shiga toxin inh: 44.0*

What do the screens show for `CC(=O)Nc1ccc(S(=O)(=O)Nc2ccc(F)c([N+](=O)[O-])c2)cc1`?
LASV entry inh: -5.8%; AMA1 RON2 block: -14.9%; CHX counter: -5.2; Marburg entry inh: -3.7%[46.1 µM]; Shiga toxin inh: 5.4

What do the screens show for `CCOC(=O)c1ccc(-c2c(C)cc3oc(=O)cc(-c4ccccc4)c3c2C)cc1`?
AMA1 RON2 block: -14.2%; CHX counter: 31.6*; Shiga toxin inh: inactive

How did Cc1cc(NC(=O)/C=C/c2ccccc2Cl)no1 do in these assays?
LASV entry inh: 14.1%; AMA1 RON2 block: 0.7%; CHX counter: 23.0*; Marburg entry inh: 4.0%; Shiga toxin inh: 67.3*

How did COc1ccc(CCNC(=O)C2CCC(=O)N(CCc3ccc(OC)cc3)C2)cc1 (stereo not drawn) do in these assays?
AMA1 RON2 block: -2.9%; CHX counter: 16.5; Shiga toxin inh: 22.9

How did CCCOc1ccc(-c2c(=O)n(O)c3ccccc3[n+]2[O-])cc1 do in these assays?
LASV entry inh: 5.3%[46.1 µM]; AMA1 RON2 block: -7.6%; CHX counter: 29.5*; Marburg entry inh: inconclusive

Results for COc1ccc(/C(N)=N/OC(=O)Cc2ccc(C)cc2)cc1 ?
LASV entry inh: -4.7%; AMA1 RON2 block: 81.5%; CHX counter: 30.1*; Marburg entry inh: -13.9%; Shiga toxin inh: 50.1*

How did O=C(CN1C(=O)C(=O)N(C2CCCC2)C1=O)Nc1cc(Cl)ccc1[N+](=O)[O-] do in these assays?
LASV entry inh: 2.1%; AMA1 RON2 block: -13.7%; Marburg entry inh: 6.2%

How did CCCCCc1ccc(-c2ccc(/C=C/C(=O)O)cc2)nc1 do in these assays?
LASV entry inh: inconclusive; AMA1 RON2 block: 12.9%; CHX counter: 44.2*; Marburg entry inh: inconclusive; Shiga toxin inh: 55.4*

Results for Cc1ccc(-c2nc(S(=O)(=O)c3ccc(C)cc3)c(SCC(=O)Nc3ccc(F)cc3)o2)cc1 ?
LASV entry inh: inconclusive; Marburg entry inh: -9.4%[46.1 µM]

How did CC(C)(C)c1ccc(C(=O)N/C(=C\c2ccco2)C(=O)Nc2ccccc2C(=O)O)cc1 do in these assays?
LASV entry inh: -13.4%; AMA1 RON2 block: 0.0%; CHX counter: 30.7*; Marburg entry inh: 19.7%[46.1 µM]; Shiga toxin inh: 60.4*

Results for O=C(CNc1ccccc1)N/N=C/c1ccc([N+](=O)[O-])o1 ?
LASV entry inh: inconclusive; AMA1 RON2 block: 5.0%; CHX counter: 1.4; Marburg entry inh: 18.3µM*; Shiga toxin inh: 18.6

Results for CC1(C)CC(=O)C(C=Nc2ccc(O)c(N=CC3=C(O)CC(C)(C)CC3=O)c2)=C(O)C1 ?
LASV entry inh: inconclusive; AMA1 RON2 block: 63.5%; CHX counter: 0.8; Marburg entry inh: inconclusive; Shiga toxin inh: 14.8

Results for Cc1cc(/C=N/NC(=O)c2ccc(O)cc2)c(C)n1CC(C)C ?
AMA1 RON2 block: 109.6%; CHX counter: 47.8*; Shiga toxin inh: 82.0*

What do the screens show for `CCOC(=O)C1=C(COC(=O)/C=C/c2ccccc2F)NC(=O)NC1C` (stereo not drawn)?
AMA1 RON2 block: 11.9%

What do the screens show for `CC1(C)CC(NCc2ccc3c(c2)OCO3)CCO1` (stereo not drawn)?
LASV entry inh: 17.6%; AMA1 RON2 block: 24.3%; CHX counter: -4.8; Marburg entry inh: 8.8%[46.1 µM]; Shiga toxin inh: -17.6

How did COc1cccc(CNc2ccc(S(N)(=O)=O)cc2)c1OC do in these assays?
LASV entry inh: 13.5%; AMA1 RON2 block: 3.2%; CHX counter: -1.0; Marburg entry inh: -2.9%; Shiga toxin inh: -9.7

What do the screens show for `NC(=O)N1CCC2=C1CCCC2`?
Marburg entry inh: 5.4%[46.1 µM]

What do the screens show for `O=C(c1cccc(Cl)c1)N1CCC(=O)N(C(COCc2cccc(Cl)c2)Cc2ccccc2)CC1` (stereo not drawn)?
LASV entry inh: 14.6µM*; AMA1 RON2 block: -5.1%; CHX counter: -3.9; Marburg entry inh: -17.3%; Shiga toxin inh: -11.4

How did Cc1ccc(CNC(=O)COC(=O)CCC(=O)c2cccs2)cc1 do in these assays?
LASV entry inh: 6.1%; AMA1 RON2 block: 4.3%; CHX counter: -2.3; Marburg entry inh: 3.2%[46.1 µM]; Shiga toxin inh: 3.8

Results for CCOc1ccc(OCCC(=O)Nc2ccc(F)cc2C)cc1 ?
AMA1 RON2 block: 0.0%; CHX counter: 8.1; Shiga toxin inh: 15.5

Results for O=C(NC(=S)Nc1ccc(N2CCOCC2)c(Cl)c1)c1cncc(Br)c1 ?
LASV entry inh: 0.4%; AMA1 RON2 block: 22.8%; CHX counter: -1.6; Marburg entry inh: inconclusive; Shiga toxin inh: 4.6

How did N=C1CCCN1CC(=O)c1ccc(Br)cc1 do in these assays?
LASV entry inh: 24.3%; AMA1 RON2 block: 16.4%; CHX counter: 45.6*; Marburg entry inh: inconclusive; Shiga toxin inh: active

Results for CC(=O)c1cccc(NC(=O)Nc2ccc3c(c2)OCO3)c1 ?
LASV entry inh: 2.7%[46.1 µM]; AMA1 RON2 block: -0.4%; CHX counter: 38.4*; Marburg entry inh: inconclusive; Shiga toxin inh: 88.3*

What do the screens show for `CC(=O)NC(=S)Nc1cccc([N+](=O)[O-])c1`?
LASV entry inh: 28.6%; AMA1 RON2 block: -2.8%; CHX counter: -3.0; Marburg entry inh: 25.7%[46.1 µM]; Shiga toxin inh: -7.1

Results for Cc1ccc(COc2ccccc2-c2cc(C(=O)N/N=C/c3cccnc3)[nH]n2)cc1 ?
LASV entry inh: 8.91µM*; AMA1 RON2 block: 80.2%; CHX counter: -0.3; Marburg entry inh: inconclusive; Shiga toxin inh: -7.7

Results for COc1ccc(NC(=O)c2scc(S(=O)(=O)C(C)C)c2N)cc1 ?
LASV entry inh: inconclusive; AMA1 RON2 block: 0.7%; CHX counter: 34.6*; Marburg entry inh: inconclusive; Shiga toxin inh: 74.8*

What do the screens show for `O=C(CSC1=NNC(c2ccccn2)S1)Nc1ccc(C(F)(F)F)cc1` (stereo not drawn)?
LASV entry inh: inconclusive; AMA1 RON2 block: -20.9%; CHX counter: 23.3*; Marburg entry inh: inconclusive; Shiga toxin inh: 37.9*

Results for COc1cc(OC)c(NC(=O)C2=C(C)C(=O)OC23CCCCC3)cc1Cl ?
LASV entry inh: -4.0%[46.1 µM]; Marburg entry inh: 1.4%[46.1 µM]

What do the screens show for `NC(=O)c1ccsc1NC(=O)c1ccc(S(=O)(=O)N2CCCC2)cc1`?
AMA1 RON2 block: -3.7%; CHX counter: 33.2*; Shiga toxin inh: 139.2*

What do the screens show for `Cc1ccc(-c2noc(CCC(=O)N(C)c3ccccc3F)n2)cc1`?
LASV entry inh: inconclusive; Marburg entry inh: 19.3%[46.1 µM]

Assay outcomes deposited in PubChem BioAssay by National Center for Advancing Translational Sciences (NCATS).
